# Laboratory results reported in PubChem BioAssay (EPA / NIEHS).
# “And” between values parts separate entries of the source, which are not always exact repeats. Identical values can stand only once. Inconclusive results are not listed. More than one record can exist for a structure, and the calls need not agree. The source made the active and inactive calls. How the source made its calls, unless noted: active means hit-call score of the fitted dose curve at least 0.9, where 1 is the maximum; inconclusive means response in the unintended direction; inactive means score below 0.9.
# Key:
# [1] = biological target: Estrogen receptor (Homo sapiens) (UniProt P03372); assay: ATG_ERa_TRANS: Attagene TRANS-FACTORIAL HepG2 Assay for human Estrogen Receptor alpha (ERa) (AID 2282970); settings: HepG2 Attagene TRANS ERa GAL4 reporter, mRNA
# In short: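 HepG2 cells transiently transfected with multiplexed GAL4-UAS reporter units read out chimeric NR-Gal4 activity. After 24 h compound exposure, reporter mRNA was quantified by RT-PCR, 6-FAM labeling, HpaI digestion and capillary electrophoresis, relative to DMSO.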
# [2] = biological target: Steroid hormone receptor ERR1 (Homo sapiens) (UniProt P11474); assay: ATG_ERRa_TRANS: Attagene TRANS-FACTORIAL HepG2 Assay for human Estrogen-Related Receptor alpha (ERRa) (AID 2282971); settings: HepG2 Attagene TRANS reporter, ERRa transactivation
# In short: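 HepG2 cells transiently transfected with GAL4-UAS reporter units and chimeric NR-Gal4 constructs; after 24 hour compound incubation, reporter mRNA quantified by RT-PCR, fluorescent labelling and capillary electrophoresis, gain of signal versus DMSO.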
# [3] = biological target: X-box-binding protein 1 (Homo sapiens) (UniProt P17861); assay: ATG_Xbp1_CIS: Attagene CIS-FACTORIAL HepG2 Assay for human X-box Binding Protein 1 (XBP1) (AID 2282972; active means hit-call score of the fitted dose curve at least 0.9, where 1 is the maximum; inactive means score below 0.9); settings: HepG2 XBP1 cis-element reporter, Attagene multiplex; actives raise or lower the signal
# In short: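 Fluorescence-labelled cDNA fragments from reporter transcripts, separated by capillary electrophoresis, give the signal. Source: HepG2 cells transfected with promoter-driven reporter units, harvested 24 h post-dose. DMSO served as reference for bidirectional curve fitting.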
# [4] = ATG_GAL4_TRANS: Attagene TRANS-FACTORIAL HepG2 Assay for GAL4 (Internal Marker) (AID 2282976); settings: HepG2 Attagene TRANS GAL4 internal marker reporter
# In short: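 Background-control readout: GAL4-UAS reporter transcript in transiently transfected HepG2 cells after 24 h compound exposure. Measured by RT-PCR, 6-FAM primer extension, HpaI digest and capillary electrophoresis; gain-of-signal fit versus DMSO.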
# [5] = biological target: Glucocorticoid receptor (Homo sapiens) (UniProt P04150); assay: ATG_GR_TRANS: Attagene TRANS-FACTORIAL HepG2 Assay for human Glucocorticoid Receptor (GR) (AID 2282978); settings: HepG2 Attagene TRANS GR reporter, mRNA transcription;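 further: activators score as hits since higher reporter transcript over DMSO is fitted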
# In short: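 HepG2 cells transiently transfected with GAL4-UAS reporter units and exogenous GR-Gal4 chimera, dosed 24 h. Reporter mRNA by RT-PCR, FAM labeling, HpaI digest and capillary electrophoresis; gain-of-signal fit versus DMSO.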
# [6] = biological target: Bile acid receptor (Homo sapiens) (UniProt Q96RI1); assay: ATG_FXR_TRANS: Attagene TRANS-FACTORIAL HepG2 Assay for Farnesoid X Receptor (FXR) (AID 2282979); settings: HepG2 Attagene TRANS FXR-GAL4 reporter transcription;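 further: hits raise reporter mRNA above DMSO so AC50 marks FXR activation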
# In short: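 HepG2 cells were transiently transfected with GAL4-UAS reporters driven by chimeric NR-Gal4 proteins and dosed for 24 h. Reporter mRNA was quantified by RT-PCR, fluorescent labelling, HpaI digestion and capillary electrophoresis, with gain of signal scored versus DMSO.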
# [7] = ATG_M_32_TRANS: Attagene TRANS-FACTORIAL HepG2 Assay for M32 Transcription Factor (Internal Marker) (AID 2282984); settings: HepG2 Attagene TRANS M32 internal marker reporter
# In short: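 HepG2 cells transiently transfected with multiple GAL4-UAS reporter transcription units, dosed for 24 hours; reporter mRNA quantified by RT-PCR, 6-FAM primer extension, HpaI digestion and capillary electrophoresis. Gain-of-signal fitted versus DMSO baseline; internal background-control marker.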
# [8] = biological target: Transcriptional activator Myb (Homo sapiens) (UniProt P10242); assay: ATG_Myb_CIS: Attagene CIS-FACTORIAL HepG2 Assay for human Myeloblastosis (Myb) Proto-Oncogene Transcription Factor (AID 2282986; active means hit-call score of the fitted dose curve at least 0.9, where 1 is the maximum; inactive means score below 0.9); settings: HepG2 Attagene CIS-FACTORIAL Myb reporter transcription; actives raise or lower the signal
# In short: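 Transiently transfected HepG2 cells carrying a multiplexed cis-promoter reporter set report endogenous Myb activity after 24 h compound exposure. Reporter mRNA is read by RT-PCR with capillary electrophoresis of fluorescent products, fitted bidirectionally against DMSO.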
# [9] = biological target: Nuclear respiratory factor 1 (Homo sapiens) (UniProt Q16656); assay: ATG_NRF1_CIS: Attagene CIS-FACTORIAL HepG2 Assay for human Nuclear Respiratory Factor 1 (NRF1) Orphan Gene (AID 2282987; active means hit-call score of the fitted dose curve at least 0.9, where 1 is the maximum; inactive means score below 0.9); settings: HepG2 NRF1 cis-element reporter, Attagene multiplex; actives raise or lower the signal
# In short: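 HepG2 cells transiently transfected with multiple cis-regulated reporter units, exposed 24 h. Reporter mRNAs measured by RT-PCR, fluorescent labelling, HpaI digestion and capillary electrophoresis; bidirectional fitting against DMSO.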
# [10] = biological target: Myc proto-oncogene protein (Homo sapiens) (UniProt P01106); assay: ATG_Myc_CIS: Attagene CIS-FACTORIAL HepG2 Assay for human Myelocytomatosis (Myc) Proto-Oncogene Transcription Factor (AID 2282990; active means hit-call score of the fitted dose curve at least 0.9, where 1 is the maximum; inactive means score below 0.9); settings: HepG2, Attagene cis-reporter transcription factor activity; actives raise or lower the signal
# In short: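 HepG2 cells transiently transfected with multiple cis-promoter-driven reporter transcription units, so endogenous TF activity is read. After 24 h compound exposure, reporter mRNA was quantified by RT-PCR, 6-FAM labelling, HpaI digestion and capillary electrophoresis; bidirectional fit versus DMSO.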
# [11] = ATG_M_19_TRANS: Attagene TRANS-FACTORIAL HepG2 Assay for M19 Transcription Factor (Internal Marker) (AID 2282974); settings: HepG2 Attagene TRANS-FACTORIAL M19 internal marker reporter
# In short: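 HepG2 transiently transfected with GAL4-UAS multiplex reporter constructs, exposed 24 h; reporter RNA quantified by RT-PCR, 6-FAM labeling, HpaI digestion and capillary electrophoresis; internal background marker fitted upward versus DMSO.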
# [12] = biological target: Estrogen-related receptor gamma (Homo sapiens) (UniProt P62508); assay: ATG_ERRg_TRANS: Attagene TRANS-FACTORIAL HepG2 Assay for human Estrogen-Related Receptor gamma (ERRg) (AID 2282977); settings: HepG2 Attagene TRANS reporter, ERRg transactivation;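 further: hits increase reporter signal over DMSO so potencies reflect activators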
# In short: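 HepG2 cells transiently transfected with multiplexed GAL4-UAS reporter units and chimeric NR-Gal4 constructs were exposed to test chemicals for 24 h. Reporter mRNA was measured by RT-PCR, 6-FAM primer extension, HpaI digestion and capillary electrophoresis; gain-of-signal versus DMSO.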
# [13] = biological target: Oxysterols receptor LXR-alpha (Homo sapiens) (UniProt Q13133); assay: ATG_LXRa_TRANS: Attagene TRANS-FACTORIAL HepG2 Assay for human Liver X Receptor alpha (LXRa) (AID 2282980); settings: HepG2 Attagene TRANS reporter, LXRa transactivation
# In short: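 HepG2 cells transiently transfected with GAL4-UAS reporter units for chimeric NR-Gal4 proteins, exposed to chemicals for 24 h. Reporter mRNA quantified by RT-PCR and capillary electrophoresis; gain of signal fitted relative to DMSO.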
# [14] = biological target: Oxysterols receptor LXR-beta (Homo sapiens) (UniProt P55055); assay: ATG_LXRb_TRANS: Attagene TRANS-FACTORIAL HepG2 Assay for human Liver X Receptor beta (LXRb) (AID 2282981); settings: HepG2 Attagene TRANS GAL4-LXRb reporter, mRNA
# In short: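 HepG2 cells transiently transfected with multiple reporter transcription units carrying chimeric NR-Gal4 proteins acting on GAL4-UAS reporters; compound exposure 24 h. Reporter mRNA quantified by RT-PCR, 6-FAM labelling, HpaI digestion and capillary electrophoresis; gain of signal versus DMSO.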
# [15] = ATG_M_06_TRANS: Attagene TRANS-FACTORIAL HepG2 Assay for M06 Transcription Factor (Internal Marker) (AID 2282983); settings: HepG2 Attagene TRANS M06 internal marker reporter;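 further: reporter transcript level by RT-PCR then capillary electrophoresis fluorescence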
# In short: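 HepG2 cells transiently transfected with GAL4-UAS multiple reporter units, dosed 24 h. Reporter RNA reverse-transcribed, PCR-amplified, 6-FAM-labeled, HpaI-digested and quantified by capillary electrophoresis; this internal-marker signal fitted upward relative to DMSO.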
# [16] = biological target: Nuclear receptor subfamily 4 group A member 2 (Homo sapiens) (UniProt P43354); assay: ATG_NURR1_TRANS: Attagene TRANS-FACTORIAL HepG2 Assay for human Nuclear Receptor Related Protein 1 (NURR1) (AID 2282985); settings: HepG2 Attagene TRANS reporter, mRNA readout
# In short: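 HepG2 cells transiently transfected with GAL4-UAS reporter units and chimeric NR-Gal4 constructs; chemical exposure 24 h. Reporter mRNA quantified by RT-PCR, fluorescent labelling and capillary electrophoresis; gain of signal fitted relative to DMSO baseline.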
# [17] = ATG_NFI_CIS: Attagene CIS-FACTORIAL HepG2 Assay for human Nuclear Factor I (NFI) (AID 2282989; active means hit-call score of the fitted dose curve at least 0.9, where 1 is the maximum; inactive means score below 0.9); settings: HepG2 cis-regulatory reporter, NFI response element transcription; actives raise or lower the signal
# In short: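 Read-out: reporter mRNA via RT-PCR plus capillary electrophoresis with fluorescence detection. Transiently transfected HepG2 (endogenous TF activity on cis promoters), 24 h compound exposure; gain or loss of signal fitted against DMSO.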
# [18] = biological target: Nuclear receptor subfamily 1 group I member 3 (Homo sapiens) (UniProt Q14994); assay: ATG_CAR_TRANS: Attagene TRANS-FACTORIAL HepG2 Assay for human Constitutive Androstane Receptor (CAR) (AID 2282969); settings: HepG2 Attagene TRANS-FACTORIAL CAR reporter;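 further: activators raise reporter mRNA above DMSO so AC50 marks induction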
# In short: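 HepG2 cells transiently transfected with multiplexed GAL4-UAS reporter units expressing chimeric NR-Gal4 proteins; compound exposure 24 h. Reporter mRNA measured by RT-PCR, 6-FAM labelling, HpaI digestion and capillary electrophoresis; gain-of-signal fitted against DMSO baseline.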
# [19] = biological target: Hepatocyte nuclear factor 4-alpha (Homo sapiens) (UniProt P41235); assay: ATG_HNF4a_TRANS: Attagene TRANS-FACTORIAL HepG2 Assay for human Hepatocyte Nuclear Factor 4 alpha (HNF4a) (AID 2282982); settings: HepG2 HNF4a transactivation reporter, mRNA readout
# In short: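 HepG2 cells transiently transfected with multiplexed GAL4-UAS reporter units responsive to chimeric NR-GAL4 proteins; compound exposure 24 h. Reporter mRNA quantified by RT-PCR, 6-FAM labelling, HpaI digestion and capillary electrophoresis; gain of signal versus DMSO baseline.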
# X-box-binding protein 1 (Homo sapiens), sequence (P17861 whole entry, looked up, the tested form may be a part): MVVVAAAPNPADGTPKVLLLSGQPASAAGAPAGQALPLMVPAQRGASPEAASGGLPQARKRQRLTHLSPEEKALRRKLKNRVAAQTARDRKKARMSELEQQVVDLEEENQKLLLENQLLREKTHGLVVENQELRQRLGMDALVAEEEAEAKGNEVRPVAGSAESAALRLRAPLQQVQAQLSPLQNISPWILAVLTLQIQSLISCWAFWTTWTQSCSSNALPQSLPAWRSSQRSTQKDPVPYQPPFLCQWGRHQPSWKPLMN
# Steroid hormone receptor ERR1 (Homo sapiens), sequence (P11474 whole entry, looked up, the tested form may be a part): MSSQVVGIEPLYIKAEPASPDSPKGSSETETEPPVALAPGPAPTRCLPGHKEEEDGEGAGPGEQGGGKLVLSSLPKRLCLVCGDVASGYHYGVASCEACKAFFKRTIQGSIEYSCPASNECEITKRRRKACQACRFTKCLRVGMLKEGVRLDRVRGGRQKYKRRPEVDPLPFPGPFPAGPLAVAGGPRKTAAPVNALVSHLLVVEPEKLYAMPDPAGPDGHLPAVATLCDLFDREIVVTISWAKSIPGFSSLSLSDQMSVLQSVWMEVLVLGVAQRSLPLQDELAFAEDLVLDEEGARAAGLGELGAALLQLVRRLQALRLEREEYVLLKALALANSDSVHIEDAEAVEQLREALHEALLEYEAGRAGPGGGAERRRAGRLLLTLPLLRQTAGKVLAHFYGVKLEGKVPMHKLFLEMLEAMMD
# Estrogen receptor (Homo sapiens), sequence (P03372 whole entry, looked up, the tested form may be a part): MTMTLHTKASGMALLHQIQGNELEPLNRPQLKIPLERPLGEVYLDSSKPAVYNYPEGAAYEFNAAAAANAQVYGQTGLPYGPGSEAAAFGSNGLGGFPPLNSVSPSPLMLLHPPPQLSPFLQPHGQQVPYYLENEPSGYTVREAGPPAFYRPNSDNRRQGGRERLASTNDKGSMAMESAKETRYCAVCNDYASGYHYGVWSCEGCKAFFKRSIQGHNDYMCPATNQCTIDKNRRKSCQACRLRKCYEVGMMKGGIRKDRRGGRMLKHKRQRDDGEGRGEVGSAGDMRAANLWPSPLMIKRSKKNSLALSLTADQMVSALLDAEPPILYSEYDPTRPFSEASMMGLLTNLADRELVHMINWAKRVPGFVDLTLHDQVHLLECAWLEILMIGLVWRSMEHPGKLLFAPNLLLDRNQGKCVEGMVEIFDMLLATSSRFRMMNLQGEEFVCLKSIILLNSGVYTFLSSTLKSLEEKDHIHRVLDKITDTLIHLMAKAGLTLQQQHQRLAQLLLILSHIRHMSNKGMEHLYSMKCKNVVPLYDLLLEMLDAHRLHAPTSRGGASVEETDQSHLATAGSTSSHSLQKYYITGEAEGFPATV
# Glucocorticoid receptor (Homo sapiens), sequence (P04150 whole entry, looked up, the tested form may be a part): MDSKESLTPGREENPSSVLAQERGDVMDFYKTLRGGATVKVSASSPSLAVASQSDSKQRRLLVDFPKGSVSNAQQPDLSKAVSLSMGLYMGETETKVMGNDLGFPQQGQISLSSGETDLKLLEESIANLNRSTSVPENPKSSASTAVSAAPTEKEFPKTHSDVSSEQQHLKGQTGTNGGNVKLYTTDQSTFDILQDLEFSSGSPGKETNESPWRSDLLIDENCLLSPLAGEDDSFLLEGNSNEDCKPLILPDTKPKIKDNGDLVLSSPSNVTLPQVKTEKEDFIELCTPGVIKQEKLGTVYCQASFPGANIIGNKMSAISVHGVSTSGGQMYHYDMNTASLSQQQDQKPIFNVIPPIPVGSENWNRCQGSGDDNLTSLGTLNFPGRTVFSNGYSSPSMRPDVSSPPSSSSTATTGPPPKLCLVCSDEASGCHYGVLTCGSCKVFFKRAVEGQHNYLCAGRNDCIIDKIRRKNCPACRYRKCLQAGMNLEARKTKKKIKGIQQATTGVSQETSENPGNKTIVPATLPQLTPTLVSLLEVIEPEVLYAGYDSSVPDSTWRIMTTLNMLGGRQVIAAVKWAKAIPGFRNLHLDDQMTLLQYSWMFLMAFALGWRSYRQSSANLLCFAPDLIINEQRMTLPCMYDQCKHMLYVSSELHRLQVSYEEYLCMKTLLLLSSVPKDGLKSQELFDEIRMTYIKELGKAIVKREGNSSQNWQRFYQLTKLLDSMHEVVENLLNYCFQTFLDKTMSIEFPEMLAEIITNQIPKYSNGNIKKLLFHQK
# Bile acid receptor (Homo sapiens), sequence (Q96RI1 whole entry, looked up, the tested form may be a part): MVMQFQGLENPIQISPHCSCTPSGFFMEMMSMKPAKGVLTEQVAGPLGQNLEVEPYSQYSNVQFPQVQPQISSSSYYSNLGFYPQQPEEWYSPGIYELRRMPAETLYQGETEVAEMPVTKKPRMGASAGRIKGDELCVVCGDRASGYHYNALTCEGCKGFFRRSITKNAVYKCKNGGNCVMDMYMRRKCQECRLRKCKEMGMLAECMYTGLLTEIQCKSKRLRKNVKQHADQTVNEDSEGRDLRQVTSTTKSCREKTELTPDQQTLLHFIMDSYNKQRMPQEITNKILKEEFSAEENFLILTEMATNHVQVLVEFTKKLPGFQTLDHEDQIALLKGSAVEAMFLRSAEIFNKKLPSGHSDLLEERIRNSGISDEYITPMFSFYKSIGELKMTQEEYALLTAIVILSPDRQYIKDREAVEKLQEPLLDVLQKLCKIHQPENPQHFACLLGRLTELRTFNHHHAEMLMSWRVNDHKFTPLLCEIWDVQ
# Myc proto-oncogene protein (Homo sapiens), sequence (P01106 whole entry, looked up): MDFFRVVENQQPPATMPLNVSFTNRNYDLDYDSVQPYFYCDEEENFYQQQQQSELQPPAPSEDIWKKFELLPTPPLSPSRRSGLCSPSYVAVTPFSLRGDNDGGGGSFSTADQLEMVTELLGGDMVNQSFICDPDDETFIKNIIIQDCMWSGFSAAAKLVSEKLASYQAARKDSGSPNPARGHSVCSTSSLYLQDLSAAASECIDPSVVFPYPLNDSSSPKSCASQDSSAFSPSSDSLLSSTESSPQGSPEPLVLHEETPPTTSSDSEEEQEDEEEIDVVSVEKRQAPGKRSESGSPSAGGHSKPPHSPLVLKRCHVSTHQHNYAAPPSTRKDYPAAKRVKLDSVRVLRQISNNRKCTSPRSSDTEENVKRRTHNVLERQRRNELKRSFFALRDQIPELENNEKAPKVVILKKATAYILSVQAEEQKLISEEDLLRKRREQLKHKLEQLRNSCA
# Hepatocyte nuclear factor 4-alpha (Homo sapiens), sequence (P41235 whole entry, looked up, the tested form may be a part): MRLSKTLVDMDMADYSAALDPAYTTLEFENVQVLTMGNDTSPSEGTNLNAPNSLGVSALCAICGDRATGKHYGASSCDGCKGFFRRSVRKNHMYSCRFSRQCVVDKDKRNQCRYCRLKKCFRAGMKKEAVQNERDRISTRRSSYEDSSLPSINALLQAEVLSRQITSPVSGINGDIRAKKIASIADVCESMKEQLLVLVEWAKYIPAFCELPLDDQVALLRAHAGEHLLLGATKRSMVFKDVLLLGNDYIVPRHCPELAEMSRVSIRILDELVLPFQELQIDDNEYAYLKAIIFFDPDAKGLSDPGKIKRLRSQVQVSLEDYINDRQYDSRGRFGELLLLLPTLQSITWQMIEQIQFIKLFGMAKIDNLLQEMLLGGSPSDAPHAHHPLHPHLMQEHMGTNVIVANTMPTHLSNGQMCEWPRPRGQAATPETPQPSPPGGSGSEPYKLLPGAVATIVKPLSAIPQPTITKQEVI
# Oxysterols receptor LXR-alpha (Homo sapiens), sequence (Q13133 whole entry, looked up, the tested form may be a part): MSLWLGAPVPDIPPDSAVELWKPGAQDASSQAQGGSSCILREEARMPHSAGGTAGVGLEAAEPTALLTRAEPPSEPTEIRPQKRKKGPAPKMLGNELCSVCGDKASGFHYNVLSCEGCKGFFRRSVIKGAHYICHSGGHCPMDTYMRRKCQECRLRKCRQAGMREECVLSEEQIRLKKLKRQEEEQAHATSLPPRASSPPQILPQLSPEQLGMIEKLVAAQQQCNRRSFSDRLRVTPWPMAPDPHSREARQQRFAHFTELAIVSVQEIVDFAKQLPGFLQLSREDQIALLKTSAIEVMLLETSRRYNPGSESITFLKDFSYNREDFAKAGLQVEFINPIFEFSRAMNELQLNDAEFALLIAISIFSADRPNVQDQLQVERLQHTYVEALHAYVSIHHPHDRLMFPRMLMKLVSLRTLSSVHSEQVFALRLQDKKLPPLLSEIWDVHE
# Nuclear receptor subfamily 1 group I member 3 (Homo sapiens), sequence (Q14994 whole entry, looked up, the tested form may be a part): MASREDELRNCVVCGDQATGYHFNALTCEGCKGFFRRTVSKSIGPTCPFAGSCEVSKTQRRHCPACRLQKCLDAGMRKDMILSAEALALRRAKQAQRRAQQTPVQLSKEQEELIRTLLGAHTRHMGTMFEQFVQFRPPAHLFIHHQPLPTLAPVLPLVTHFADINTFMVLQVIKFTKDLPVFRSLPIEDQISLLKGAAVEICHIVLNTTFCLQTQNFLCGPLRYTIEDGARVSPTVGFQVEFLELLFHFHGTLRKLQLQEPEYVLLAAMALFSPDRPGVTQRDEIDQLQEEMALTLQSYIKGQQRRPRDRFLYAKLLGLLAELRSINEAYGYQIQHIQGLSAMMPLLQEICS
# Nuclear receptor subfamily 4 group A member 2 (Homo sapiens), sequence (P43354 whole entry, looked up, the tested form may be a part): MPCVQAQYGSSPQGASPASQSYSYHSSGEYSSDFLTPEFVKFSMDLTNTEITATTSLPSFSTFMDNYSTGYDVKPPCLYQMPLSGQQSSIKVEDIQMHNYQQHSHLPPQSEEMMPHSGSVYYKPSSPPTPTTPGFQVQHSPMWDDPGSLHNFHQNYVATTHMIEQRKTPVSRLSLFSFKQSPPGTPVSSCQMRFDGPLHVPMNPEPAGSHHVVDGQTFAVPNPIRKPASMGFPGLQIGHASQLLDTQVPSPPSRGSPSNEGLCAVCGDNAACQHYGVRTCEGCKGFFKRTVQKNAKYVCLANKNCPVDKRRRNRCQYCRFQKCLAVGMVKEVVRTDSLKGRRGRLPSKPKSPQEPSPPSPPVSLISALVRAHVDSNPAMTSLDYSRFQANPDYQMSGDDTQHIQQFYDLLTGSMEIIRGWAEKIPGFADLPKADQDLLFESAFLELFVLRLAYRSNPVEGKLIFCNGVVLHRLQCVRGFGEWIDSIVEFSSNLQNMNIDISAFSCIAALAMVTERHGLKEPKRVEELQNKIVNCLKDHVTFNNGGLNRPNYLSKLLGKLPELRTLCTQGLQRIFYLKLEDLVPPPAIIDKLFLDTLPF
compound,measurement,setting,value
O=C(C=C(O)C(F)(F)F)C(F)(F)F,outcome,[1],inactive
same,outcome,[2],inactive
same,outcome,[3],inactive
same,outcome,[4],inactive
same,outcome,[5],inactive
same,outcome,[6],inactive
same,outcome,[7],inactive
same,outcome,[8],inactive
same,outcome,[9],inactive
same,outcome,[10],inactive
O=C(CC(=O)C(F)(F)C(F)(F)C(F)(F)F)c1cccs1,outcome,[1],inactive
same,outcome,[2],inactive
same,AC50,[3],8.17 µM (active) and 32.9 µM (active)
same,outcome,[11],inactive
same,outcome,[12],inactive
same,outcome,[5],inactive
same,outcome,[13],inactive
same,outcome,[14],inactive
same,outcome,[15],inactive
same,outcome,[7],inactive
same,outcome,[16],inactive
same,outcome,[9],inactive
same,outcome,[17],inactive
same,outcome,[10],inactive
C=COC(=O)C(C)(C)CCCCCC,outcome,[18],inactive
same,AC50,[1],41 µM (active)
same,outcome,[3],inactive
same,outcome,[5],inactive
same,outcome,[13],inactive
same,outcome,[19],inactive
same,outcome,[15],inactive
same,outcome,[7],inactive
same,outcome,[16],inactive
same,outcome,[8],inactive
same,outcome,[9],inactive
same,outcome,[17],inactive
same,outcome,[10],inactive
Brc1cc(Br)c(Oc2c(Br)cc(Br)c(Br)c2Br)cc1Br,outcome,[1],inactive
same,outcome,[2],inactive
same,outcome,[3],inactive
same,outcome,[11],inactive
same,outcome,[4],inactive
same,outcome,[12],inactive
same,outcome,[5],inactive
same,outcome,[6],inactive
same,outcome,[14],inactive
same,outcome,[15],inactive
same,outcome,[7],inactive
same,outcome,[8],inactive
same,outcome,[9],inactive
same,outcome,[10],inactive
CCCCCC(C)OC(=O)COc1ccc(Cl)c2cccnc12 (stereo unspecified),outcome,[18],inactive
same,outcome,[3],inactive
same,outcome,[4],inactive
same,outcome,[5],inactive
same,outcome,[6],inactive
same,outcome,[19],inactive
same,outcome,[15],inactive
same,outcome,[9],inactive
same,outcome,[10],inactive
FC(OC(F)(F)C(F)(F)C(F)(F)F)C(F)(F)F (stereo unspecified),outcome,[1],inactive
same,outcome,[2],inactive
same,outcome,[3],inactive
same,outcome,[11],inactive
same,outcome,[4],inactive
same,outcome,[12],inactive
same,outcome,[5],inactive
same,outcome,[6],inactive
same,outcome,[13],inactive
same,outcome,[14],inactive
same,outcome,[8],inactive
same,outcome,[9],inactive
same,outcome,[17],inactive
same,outcome,[10],inactive
OCC(F)(F)C(F)(F)C(F)(F)C(F)(F)C(F)(F)C(F)(F)C(F)(F)C(F)(F)C(F)(F)C(F)(F)C(F)(F)F,outcome,[18],inactive
same,AC50,[1],62.3 µM (active)
same,outcome,[3],inactive
same,outcome,[5],inactive
same,outcome,[19],inactive
same,outcome,[15],inactive
same,outcome,[7],inactive
same,outcome,[8],inactive
same,outcome,[9],inactive
same,outcome,[17],inactive
same,outcome,[10],inactive
O=C(F)C(F)(F)C(F)(F)C(F)(F)C(F)F,outcome,[1],inactive
same,outcome,[2],inactive
same,outcome,[3],inactive
same,outcome,[11],inactive
same,outcome,[4],inactive
same,outcome,[5],inactive
same,outcome,[6],inactive
same,outcome,[13],inactive
same,outcome,[14],inactive
same,outcome,[15],inactive
same,outcome,[7],inactive
same,outcome,[16],inactive
same,outcome,[8],inactive
same,outcome,[9],inactive
same,outcome,[10],inactive
CC(C)CCOCCC(C)C,outcome,[1],inactive
same,outcome,[2],inactive
same,outcome,[3],inactive
same,outcome,[4],inactive
same,outcome,[5],inactive
same,outcome,[6],inactive
same,outcome,[14],inactive
same,outcome,[15],inactive
same,outcome,[16],inactive
same,outcome,[8],inactive
same,outcome,[9],inactive
same,outcome,[17],inactive
same,outcome,[10],inactive
C=C(c1ccc(C(=O)O)cc1)c1cc2c(cc1C)C(C)(C)CCC2(C)C,AC50,[1],31.2 µM (active)
same,outcome,[1],inactive
same,outcome,[2],inactive
same,outcome,[11],inactive
same,outcome,[5],inactive
same,outcome,[13],inactive
same,outcome,[14],inactive
same,outcome,[15],inactive
same,outcome,[7],inactive
same,outcome,[9],inactive
same,outcome,[17],inactive
same,AC50,[10],26 µM (active)
same,outcome,[10],inactive
